Screening data: PubChem BioAssay, National Center for Advancing Translational Sciences (NCATS)
NS1 function inh = qHTS Assay for Inhibitors of Influenza NS1 Protein Function; 270,000 compounds, 0.4% hits; Potency, µM (series often up to 46.1 µM), inactives show top-dose activity, positive = more growth; note: potency is the fitted concentration of half-maximal effect; actives are rising curves; nearly all actives have a fitted effect of over 50% in size
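S. cerevisiae expressing influenza A NS1, grown in glucose, washed, then diluted 1:100 into pH 6.0 -URA galactose medium with 23 nl compound. Growth recovery read as OD600; NS1-free strain serves as control.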
Pf growth 96h = Primary qHTS for delayed death inhibitors of the malarial parasite plastid, 96 hour incubation; Potency, µM (top dose mostly 28.7 µM), without a hit: at the highest dose activity change, negative = inhibition, actives largely listed as inhibitors; 320,000 compounds, 6.9% hits; P. falciparum luciferase reporter growth, 96 h; active = well fitted inhibition curve with a large enough effect; inconclusive = small, poorly fitted or top-dose-only effect, or another doubt; inactive = no such curve, though single readings can be large or run the other way; note: potency is the fitted concentration of half-maximal effect; % is set by controls: 0 for no effect and ±100 for the full control effect
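Compounds incubated with erythrocytes infected by luciferase-expressing P. falciparum (2% hematocrit, 0.05% parasitemia final) for 96 hours, 37 C in 5% CO2. Growth inhibition scored as decreased luciferase luminescence.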
SARS PLpro yeast = qHTS of Yeast-based Assay for SARS-CoV PLP; Potency, µM (series often up to 32.9 µM), for the others: at the highest dose activity, positive = growth rescue, most hits filed as activators; 330,000 compounds, 0.19% hits; S. cerevisiae expressing SARS-CoV PLpro, growth rescue; AID 485353, 2010; note: potency is the fitted concentration of half-maximal effect; 0% is about no effect; nearly all actives have a fitted effect of over 55% in size
CHX counter = Cycloheximide Counterscreen for Small Molecule Inhibitors of Shiga Toxin. cell reporter, cycloheximide protein synthesis inhibition counterscreen. max response, %. 300,000 compounds, 12% hits; in the data active = max response mostly above about 13%, no sharp cut-off; inactive = mostly below about 14%; note: read at 38.3 µM for the half of the compounds with a filed dose; 0% is about no effect
Pf growth 48h = Primary qHTS for delayed death inhibitors of the malarial parasite plastid, 48 hour incubation; P. falciparum luciferase growth in erythrocytes, 48 h; Potency, µM (doses to about 28.7 µM), for inactives: top-dose activity change, negative = inhibition, most hits filed as inhibitors; 310,000 compounds, 5.9% hits; active = well fitted inhibition curve with a large enough effect; inconclusive = small, poorly fitted or top-dose-only effect, or another doubt; inactive = no such curve, though single readings can be large or run the other way; note: potency is the fitted concentration of half-maximal effect; % is set by controls: 0 for no effect and ±100 for the full control effect
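Here the parasites carry a stable luciferase gene and grow inside erythrocytes in Albumax-based RPMI medium with compound for one erythrocytic cycle. Activity is scored as loss of luminescent signal.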
Shiga inhibitor = A qHTS for Small Molecule Inhibitors of Shiga Toxin; inhibition, % at 38.7 µM; AID 2315, 2010; 290,000 compounds, 9.2% hits; Vero cells, Shiga toxin protein synthesis inhibition reporter; in the data active = inhibition mostly above about 28%, no sharp cut-off; inactive = mostly below about 43%; note: 0% is about no effect
The depositor's hits bear a star; i = inactive; ? = inconclusive; · = no result shown; [ ] = remark or other dose. Only some compounds are listed: those with a hit (about 21% of all), similar ones and a draw of the others. Unless noted, calls come from the whole dose curve.

SMILES	NS1 function inh	Pf growth 96h	SARS PLpro yeast	CHX counter	Pf growth 48h	Shiga inhibitor
COc1ccc(Br)cc1/C=N/Nc1cccc(C(=O)O)c1	10%	127%	-6%	49*	119%	51
Cc1ccc2c(c1)N(CC(=O)N1CCCCCC1)C(=O)C(C)O2 (centres undefined)	29%	29%	-2%	0	11%	-4
CCn1cc(Cl)c(C(=O)Nc2ccc3c(c2)OCCO3)n1	·	14%	-3%	44*	246%	168*
Cc1ccc(OCC(=O)N(Cc2ccccc2)c2c(N)n(Cc3ccccc3)c(=O)[nH]c2=O)c(C)c1	·	?	-9%	·	?	·
O=C(Nc1ccc(-c2cn3ccsc3n2)cc1)C1CCCC1	-17%	14%	-11%	32*	48%	33
CC(=N\NC(=O)c1ccccc1)/C(=N/O)C(=O)Nc1ccccc1	-2%	0%	-9%	-2	-12%	23
Cc1ccc(NC(=O)Nc2ccc3c(c2)CCC3)cc1	-5%	-1%	2%	48*	56%	54*
CCCNC(=O)c1ccc(N2CCC3(CC2)CC(c2ccccc2)=NO3)c(NC(=O)Cc2ccc(F)cc2)c1	?	4.7µM*	-1%	1	?	1
O=C(Nc1cccc(C2=NCCN2)c1)Nc1cccc(C2=NCCN2)c1	·	1.2µM*	·	·	1.7µM*	·
CCN(C(=O)CN1CCCCC1C)c1c(N)n(Cc2ccccc2)c(=O)[nH]c1=O (centres undefined)	·	-20%	1%	·	?	·
Cc1ccc(NC(=O)CCNC(=O)c2ccco2)cc1F	·	23%	2%	13*	3%	26
COc1ccc(OCC(=O)NC(=O)c2ccccc2)c([N+](=O)[O-])c1	·	40%	-1%	·	24%	·
COc1cc(C)c(NC(=O)c2cc(C3CC3)nc3c2cnn3C(C)C)cc1OC	·	?	-6%	·	?	·
COc1cc(C(=S)N2CCOCC2)cc(OC)c1OC(=O)c1cccc(C)c1	20%	59%	8%	-2	?	-11
COc1cccc(NC(=O)c2ccco2)c1	-35%	-27%	-13%	36*	144%	86*
CC(=O)Nc1ccc(-c2cc(N)n(-c3ccccc3)n2)cc1	25%	118%	-2%	64*	90%	69*
CC(O)CN(CCN(CC(C)O)CC(C)O)CC(C)O (centres undefined)	·	-14%	·	·	9%	·
C/C(=N\NC(=O)COc1ccc(C)cc1C(C)C)c1ccc(-n2ccnc2)cc1	-18%	?	-53%	17*	?	26
CC(C)c1ccc(/C=N/NC(=O)c2ccc(-n3cnnn3)cc2)cc1	·	4%	-1%	·	-12%	·
S=C(NC1CCCC1)N1CCOCC1	·	31%	9%	-3	3%	-2
COC(=O)c1sc2ccccc2c1NC(=O)c1ccc(S(=O)(=O)N2CCCCC2)cc1	-5%	12%	-1%	-4	12%	-14
O=C(NNC(=O)c1ccc(Br)o1)c1ccc(NC(=O)c2ccccc2)cc1	0%	-12%	-1%	-1	13%	11
COc1cc(C2N(C)CCC3(OCCO3)C2(C)C)cc(OC)c1OC (centres undefined)	8%	29%	4%	-2	-2%	16
CCOC(=O)c1c(C)[nH]c(C(=O)NNC(=O)c2ccccc2)c1C	5%	277%	3%	31*	146%	89*
CC(=O)Nc1cccc(/C(C)=N/NC(=O)c2ccc3c(c2)OCO3)c1	-2%	147%	-2%	26*	257%	42
SMILES	NS1 function inh	Pf growth 96h	SARS PLpro yeast	CHX counter	Pf growth 48h	Shiga inhibitor
Cc1ccc(S(=O)(=O)N(C)CC(=O)Nc2ncccc2C)cc1	·	12%	-1%	·	0%	·
Cc1ccc(C)c(NC(=O)c2cc[n+](C)cc2)c1	-12%	273%	-2%	-5	-35%	1
COc1cccc(C(=O)O/N=C(\N)CS(=O)(=O)c2ccccc2)c1	4%	28%	7%	56*	112%	63*
COc1ccc(C2C(C#N)=C(N)OC(C(C)(C)C)=C2C#N)cc1OC (centres undefined)	?	-10%	0%	-2	-17%	12
CCOC(=O)c1c(C)[nH]c(C(=O)NNC(=O)c2ccc(Br)cc2)c1C	·	71%	5%	·	84%	·
CC[C@H](C)[C@@H](C(=O)NCCCCCCCCCCC(=O)N1CCNCC1)n1cc(CCCCN=C(N)N)nn1	·	2.3µM*	4%	·	2.9µM*	·
CCOc1ccccc1C(=O)NC1CCN(Cc2nnnn2C2CCCC2)CC1	-10%	13µM*	4%	-4	?	-20
COc1ccc(C(=O)NNC(=S)Nc2ccccc2)cc1	·	i	2%	41*	146%	58
CCCc1nn2c(=O)cc(CSCC(=O)Nc3cccc(OC)c3)nc2s1	-2%	38%	4%	1	-7%	-2
Cn1cc(CCC(=O)NCCCc2ccccc2)c2ccccc21	-12%	31%	-1%	3	56%	-1
CCOC(=O)CCn1cc(F)c(=O)n(Cc2ccccc2)c1=O	0%	15%	-9%	1	1%	-19
CN(C)c1ccc(/C=N/NC(=O)c2ccccn2)cc1	-39%	31%	-2%	23*	-43%	15
O=C(Nc1ccc(-c2ccc3nncn3n2)cc1)C1CCCC1	·	11%	-2%	22*	40%	87*
O=C(O)CCC(=O)Nc1cccc(-c2csc(-c3ccccc3)n2)c1	·	50%[5.75 µM]	-1%	3	8%	-16
O=C(Nc1ccc2c(c1)CCC2)c1ccc(F)cc1	-7%	-51%	-9%	30*	-20%	0
Cc1ccccc1C(=O)NC1CC2CCCC(C1)N2Cc1ccccc1 (centres undefined)	3%	?	-6%	1	-3%	-6
CC1CCCCN1C(=O)CSc1nc2ccccc2[nH]1 (centres undefined)	·	-1%	-1%	33*	74%	81*
COc1ccc(-c2cc(C(F)F)nc(-n3nc(C)cc3C)n2)cc1	-50%	?	14%	-2	8.3µM*	-21
O=C(Cc1cccc2ccccc12)N1CCCc2ccccc21	-91%	-43%	-12%	8	50%	15
CN(C)CCCN(C(=O)c1ccc(C(=O)c2ccccc2)cc1)c1nc2cc3c(cc2s1)OCO3	-16%	-20%	-2%	-12	12µM*	-27
